Screening results deposited in PubChem by several laboratories.
HSP90 refold inh – blocks HSP90-mediated luciferase refolding in reticulocyte lysate | 0.91% of 290,000 active | AID 1789 | inhibition, % at 5.6 µM | Rabbit reticulocyte lysate, luciferase refolding luminescence, 3 h;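 active = inhibition above the screen-wide mean plus 3 SD, computed separately per campaign, cut at about 16% in these data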;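 also: inhibitors lower the luminescence because luciferase stays unfolded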
SENP8 block-1 – blocks human SENP8 cleavage of Nedd8 substrate; Q96LD8; recombinant SENP8, Nedd8 substrate fluorescence; inhibition, % at 20 µM; 0.64% of 360,000 active; in the data active = inhibition mostly above about 40%, no sharp cut-off; inactive = mostly below about 27%
SENP6 block – blocks the human protease SENP6; Q9GZR1; 1.8% of 330,000 active; Recombinant SENP6 catalytic domain, aminoluciferin luminescence; inhibition, % at 10 µM;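 active = inhibition above about 50% at the single tested dose, limit read from the data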
Target sequence (Q9GZR1 628-1112 limits assumed): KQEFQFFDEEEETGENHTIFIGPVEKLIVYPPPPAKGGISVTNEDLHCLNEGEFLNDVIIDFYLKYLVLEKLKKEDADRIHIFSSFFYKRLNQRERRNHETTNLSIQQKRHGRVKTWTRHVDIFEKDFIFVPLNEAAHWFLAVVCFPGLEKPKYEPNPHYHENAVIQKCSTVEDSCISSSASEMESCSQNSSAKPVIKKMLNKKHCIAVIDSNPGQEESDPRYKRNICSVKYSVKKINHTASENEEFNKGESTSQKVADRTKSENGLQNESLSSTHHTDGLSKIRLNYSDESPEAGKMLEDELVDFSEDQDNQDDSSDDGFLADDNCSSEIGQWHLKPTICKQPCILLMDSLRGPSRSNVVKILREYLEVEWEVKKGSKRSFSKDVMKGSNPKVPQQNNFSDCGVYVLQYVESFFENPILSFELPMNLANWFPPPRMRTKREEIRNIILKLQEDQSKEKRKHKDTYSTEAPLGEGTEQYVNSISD
SENP8 block-2 – blocks the human protease SENP8; purified SENP8, Z-RLRGG-aminoluciferin cleavage, luminescence; inhibition, % at 10 µM; 1.2% of 330,000 active; AID 2540; in the data active = inhibition above about 50%
SENP7 inh – blocks the human protease SENP7. Q9BQF6. recombinant SENP7, Z-RLRGG-aminoluciferin luminescence, 40 min. inhibition, % at 5 µM. 1.5% of 330,000 active;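 active = inhibition above about 50% at the single test dose, limit read from the data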
SENP8 inh conf – confirmation of human SENP8 protease inhibitors. shares compounds with SENP8 block-1. purified SENP8, Nedd8-AMC/pro-Nedd8 cleavage fluorescence, 30 min. inhibition, % at 25 µM. 15% of 1,400 active. AID 624319; in the data active = inhibition mostly above about 39%, no sharp cut-off; inactive = mostly below about 34%
Large screens that a line does not name were inactive (follow-up assays come after a bar, where shown). A selection: hits, their analogues and other compounds. The true share with any hit is near 2.8%.

Cn1c(NNC(=O)c2c(F)cccc2F)cc(=O)n(C)c1=O	SENP8 block-1 48 | SENP8 inh conf 48
CC(Nc1ccc(Br)cc1)C(=O)N/N=C/c1ccccc1OCc1ccccc1 (stereo not given)	SENP8 block-1 46 | SENP8 inh conf inactive
CSc1nnc(C)c(/C=C/NOCc2cccc(F)c2)n1	SENP8 block-1 40 | SENP8 inh conf 57
COc1cccc2sc3cc(C#CC4(O)CCCCC4)ccc3c(=O)c12	none (no result: HSP90 refold inh)
O=C(CSc1nnc(CNC(=O)c2ccccc2)o1)NCc1ccccc1	none
O=C(COc1ccc(Br)cc1CO)Nc1ccc(F)cc1	SENP8 block-1 41 | SENP8 inh conf inactive
C=C(C)Cn1c(NCCOC)nc2c1c(=O)[nH]c(=O)n2C	SENP8 block-1 40 | SENP8 inh conf inactive
Cc1ccc(-n2nc(C)c(C(=O)O)n2)c(C)c1	none
COc1ccc(-c2cn3c(C)c(C(=O)Nc4ccncc4)sc3n2)cc1	none
NC(=S)N/N=C/c1ccccc1[N+](=O)[O-]	none
COc1ccccc1OCCNC(=O)c1cc(F)c(F)cc1Cl	SENP8 block-1 41 | SENP8 inh conf inactive
CC(C)(C)Sc1ccc(/C=N/O)cc1[N+](=O)[O-]	none
C[N+](C)(C)C[C@H](O)CC(=O)[O-]	SENP8 block-1 45.1 (no result: HSP90 refold inh) | SENP8 inh conf inactive
CCOC(=O)Cc1csc(NC(=O)c2cc3c(s2)CCCC3)n1	none
Cc1ccc2[nH]c(C)c(/C=C/c3cc[n+](C)cc3)c2c1	SENP8 block-1 40 | SENP8 inh conf inactive
NCCNc1ccc(C(=O)N2c3ccccc3Sc3ccccc32)cc1[N+](=O)[O-]	SENP8 block-1 52 | SENP8 inh conf inactive
Cc1ccc(C(=O)C(C)OC(=O)C2CCN(c3ccc(C(F)(F)F)cn3)CC2)cc1 (stereo not given)	none (no result: HSP90 refold inh)
COc1cccc(C(=O)Cn2c(NCCO)nc3ccccc32)c1	none
COCCN1Cc2cccc(C(=O)NCc3cccs3)c2C1=O	SENP8 block-1 42 | SENP8 inh conf inactive
COc1ccc(Cl)cc1NC(=O)C[n+]1ccccc1	none
O=C(O)C1=C[C@@H](c2ccccc2)C[C@@H](OCc2ccc(CO)cc2)O1	none
Cn1nccc1C(=O)Nc1ccc(OC(=O)c2ccnn2C)cc1	none
N#C/C(=C/c1ccc(N2CCCCC2)o1)c1cccc(F)c1	none
O=C(CN1CCN(c2cccc(Cl)n2)CC1)N1CC(O)CO1 (stereo not given)	none
CCCc1cc(=O)[nH]c(SCC(=O)Nc2ncc(S(=O)(=O)c3ccc([N+](=O)[O-])cc3)s2)n1	SENP8 block-1 47 | SENP8 inh conf inactive
CCN(C(=O)c1cccs1)c1nc(-c2ccc(OC)cc2)cs1	none
C=CCNc1nc2c3ccccc3n(C(C)=O)c2s1	SENP8 block-1 51 | SENP8 inh conf inactive
COC(=O)CSc1nnc(CNc2ccc(OC)cc2)n1C	SENP8 block-1 69.2 | SENP8 inh conf inactive
COc1ccc2c(c1)CC/C2=N\NC(=O)c1ccccc1	none
Cc1ccc(S(=O)(=O)NC(=O)Nc2ccc(N(C)C)cc2)cc1	SENP8 block-1 74.6 | SENP8 inh conf 63.8
C=CCNC(=S)NN=C1CCC(c2ccccc2)CC1 (stereo not given)	SENP8 block-1 45 | SENP8 inh conf inactive
O=C1CCCC2=C1C1(O)C(=O)c3ccccc3C1(O)O2 (stereo not given)	SENP8 block-1 51 | SENP8 inh conf 89
CCOc1cc(NC2CS(=O)(=O)CC2O)c(OCC)cc1NC(=O)c1ccccc1 (stereo not given)	SENP8 block-1 44 | SENP8 inh conf inactive
Nc1n[nH]c(N)c1N=Nc1ccccc1	none
N#CC(c1ccc(Cl)nn1)c1ccccc1Cl (stereo not given)	SENP8 block-1 40.8 | SENP8 inh conf inactive
CCOC(=O)c1nc(NNC(=O)c2ccc([N+](=O)[O-])cc2)sc1C	SENP8 block-1 41 | SENP8 inh conf inactive
O=C(O)c1cccc(Br)c1	SENP8 block-1 41.7 (no result: HSP90 refold inh, SENP6 block, SENP8 block-2, SENP7 inh) | SENP8 inh conf inactive
CC1(C)CC(=O)c2c(O)cc(OCC(=O)Nc3ccc(S(N)(=O)=O)cc3)cc2O1	SENP8 block-1 57 | SENP8 inh conf inactive
COc1ccc(-c2csc(NC(=O)CSCC(=O)Nc3cc(C)on3)n2)cc1	none (no result: HSP90 refold inh)
O=[N+]([O-])c1cc([N+](=O)[O-])c(N2CCCCCC2)cc1NCCO	none
O=[N+]([O-])c1ccc(N2CCN(c3nc(-c4ccc(Cl)cc4)cs3)CC2)cc1	SENP8 block-1 42.8 | SENP8 inh conf inactive
COC(=O)CCCC1=CC2=CC(=O)C(C)(OC(=O)c3cccs3)C(=O)C2=CN1C1CCCC1 (stereo not given)	SENP8 block-1 45.6 (no result: HSP90 refold inh) | SENP8 inh conf 49.1
CC(=O)c1ccc(Nc2nc(NCCO)nc(OC(C(F)(F)F)C(F)(F)F)n2)cc1	none
C[C@H]1CN([C@@H](C)CO)C(=O)CCCn2nncc2CO[C@H]1CN(C)S(=O)(=O)c1ccc(Oc2ccccc2)cc1	none (no result: HSP90 refold inh, SENP6 block, SENP8 block-2, SENP7 inh)
Cc1cccc(C)c1NC(=O)c1ccc([N+](=O)[O-])s1	SENP8 block-1 29 | SENP8 inh conf inactive
Cc1nn(Cc2ccccc2Cl)c(C)c1C(=O)NCc1ccco1	none
O=C(Nc1ccccn1)c1ccc(Cl)c(S(=O)(=O)N2CCOCC2)c1	none
COc1cccc2oc3cc(C#Cc4ccccn4)ccc3c(=O)c12	none (no result: SENP8 block-1)
Cc1ccc(/C=N/n2nnnc2N)cc1[N+](=O)[O-]	none
CC1(C)CC(=O)c2sc(N3CCCCC3)nc2C1	none
O=C(COC(=O)c1ccccc1)Nc1ccc2[nH]c(=O)[nH]c2c1	none (no result: HSP90 refold inh)
CCOC(=O)CN1C(=O)S/C(=C/c2ccc(O)c([N+](=O)[O-])c2)C1=O	SENP8 block-1 48 | SENP8 inh conf inactive
CS(=O)(=O)c1ccc(NC(=O)CCCc2nc3ccccc3c(=O)[nH]2)cc1	SENP8 block-1 53.9 (no result: HSP90 refold inh) | SENP8 inh conf inactive
O=S(=O)(c1ccccc1)N1CCN(S(=O)(=O)c2ccccc2)C1	SENP8 block-1 41 | SENP8 inh conf inactive
C=C/C(C)=C/CC1C(=C)CCC2C(C)(C(=O)O)CCCC12C (stereo not given)	none (no result: HSP90 refold inh)
Cc1ccc(C(=O)c2coc3cc([N+](=O)[O-])c(O)c([N+](=O)[O-])c23)cc1	SENP8 block-1 46.8 | SENP8 inh conf inactive
CCOC(=O)c1sc(C)c2c(=O)n(CC(=O)c3ccc(Br)cc3)nnc12	SENP8 block-1 40 | SENP8 inh conf inactive
Cc1[nH]n(-c2ccccc2)c(=O)c1N=Nc1ccccc1C(=O)N1CCOCC1	none
COC(=O)c1ccc2nc(-c3cccc(Cl)c3)c(Cc3cccc(Cl)c3)n2c1	none (no result: HSP90 refold inh, SENP6 block, SENP8 block-2, SENP7 inh)
